Assay results as given in the supplement of paper PMC10338343.
± gives the standard deviation.

test system: MILI (PIWIL2) piRISC loaded with L1MC piRNA (26 nt); assay: pre-steady-state target cleavage rate (min^-1); guide: L1MC piRNA 5'p-UAACUAAAUACUAUGCAAGCUGUAGG; MIWI and MILI are mouse PIWI proteins and EfPiwi is from a freshwater sponge; tags in brackets are library labels; higher = faster piRNA-guided slicing of the target; details: auxiliary factor: 500 nM mouse GTSF1
How it was run: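 The pre-steady-state cleavage rate came from a burst-and-steady-state fit to pooled data from three Cleave-'n-Seq trials, in which uncleaved targets were sequenced and normalised to depth and to weakly complementary targets. Each reaction held 0.1 nM transcribed, DNA-blocked target RNA library and 1 nM active affinity-purified piRISC carrying one synthetic guide, with or without 500 nM GTSF1 partner protein, in HEPES–potassium acetate buffer at 33 °C for 0–8 or 0–960 min. k3 was capped at 0.0001 min^-1.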

Sequence | pre-steady-state target cleavage rate
UCCUGGAUGUCCUUGCUAUGUAUUUAGUAA | 0.00762 ± 0.0042
UCCUCCUAGUCCUUGCAUAGUAUUUAGAAA | 0.0654 ± 0.017
UCCUGGAUGUCGUUGCAUAGUAUUUAGGUA | 0.0112 ± 0.0062
UCCUGCUAGAGCUUCCAUAGUAUUUAGUUA | 0.246 ± 0.047
UCCUGGAUGUCGAUGCAUAGUAUUUAGUGA | 0.0843 ± 0.016
UCCUGGAACAGCUUGCAUAGUAUUUAUUUA | 0.113 ± 0.026
UCCUGCUACAGCAAGCAUAGUAUUUACAAA | 0.191 ± 0.055
UCCUGGAUGUGCUAGCAUAGUAUUUAGAUA | 0.0954 ± 0.023
UCCUGGAUGACCUUGCAUAGUAUUUACUUA | 0.0753 ± 0.027
UCCUGGAUGUGCUAGCAUAGUAUAUAGUUA | 0.115 ± 0.018
UCCUGGUACAGCUUGCAUAGUAUUAUCAAA | 0.0127 ± 0.0058
UCCUGGAUGUCCUUGCAAACUAUUUAGUUA | 0.00732 ± 0.0037
UCCUGCUACAGCAACCAUAGUAUUUAGUAA | 0.35 ± 0.063
UCCUCCUACAGCUUGCAUAGAUUUUUCAAA | 0.0441 ± 0.013
UCCUGGAUGUCCUUGCAUAGUAUUUAUGUUA | 0.0185 ± 0.0059
UCCUGGAACAGCUUGCAUUAGUAUUUAGUUA | 0.0128 ± 0.0055
UCCUGGAUGAGGUUGCAUACUAUUUAGUUA | 0.0167 ± 0.006
UCCUCCUACAGGUUGCAUAGUAUUUACUUA | 0.0691 ± 0.015

Sequence | pre-steady-state target cleavage rate
UCCUGGUUGUGCUUGCAUAGUAUUUUCAAA | 0.00513 ± 0.005
UCCUGGAUGUCGAAGCAUAGUAUGUAGUUA | 0.0113 ± 0.0045
UCCUGGAUGUCGUUGCAUAGUAUGUAGUUA | 0.015 ± 0.0074
UCCUGGAUGUGCUUGCUUAGUAUUAAGUUA | 0.0615 ± 0.017
UCCUGGUACAGCUUGCAAUGUAUUUAGUAA | 0.0576 ± 0.013
UCCUGGAUGUGCAAGCAUAGUAUUUAGUAA | 0.0583 ± 0.013
UCCUGCUACAGCUUGCAUUCUAUUUAGUAA | 0.0252 ± 0.0088
UCCUGCUACACCUUGCAUAGUAUUUAGAAA | 0.169 ± 0.036
UCCUGGAUGUCGUUGCAUAGUAUUUAAUUA | 0.0359 ± 0.013
UCCUGGAUGUGCUUCCAUUGUAUUUAGUUA | 0.0206 ± 0.0071
UCCUGGUACACCUUGCAUAGUAUUUUCAAA | 0.0291 ± 0.016
UCCUGGAUCACCUUGCAUAGUAUUUACAAA | 0.131 ± 0.031
UCCUCCUACAGCUUGCAUAGUAUAUACAAA | 0.0968 ± 0.025
UCCUGCUACAGCUUGGAUAGAAUUUAGUUA | 0.0646 ± 0.014
UCCUGGAUGUCGAACGUAUCUAUUUAGGUA | < 0.0001
UCCUGGAUCAGCUUGCUAAGUAUUUUCAAA | 0.00483 ± 0.0036
UCCUGGAUGUCGAAGCAUAGUAUUUAGAUA | 0.00991 ± 0.0044

same assay, conditions: auxiliary factor: none (no GTSF1)

Sequence | pre-steady-state target cleavage rate
UCCUGGAUGUCGAACCAUAGUAUUAUGUUA | < 0.0001
UCCUGGAUGUCGAACGUAUGUAUAAAGUUA | < 0.0001
UCCUGGAUGUCGAACGUUAGUAUUUGUUA | < 0.0001
UCCUGGAUGUCGAACCAUAAUAUUUAGUUA | < 0.0001
UCCUGGAUGUCGAUGCAUAGAUAAAUCAAA [g11:g17:cont:t1A] | < 0.0001
